In PubChem BioAssay (NCI):
The panel holds about 79,000 compounds, 15% with a hit somewhere; the sample as a whole holds those more often. A number with no mark means an inactive call. Activity calls are given as the source filed them. No stated cut-off is given here; in the data, active means growth inhibition above about 70%; inactive means the rest.

How the values were obtained:
[1] = NCI Yeast Anticancer Drug Screen. Data for the rad50 strain (AID 155);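 further: 0% = growth of vehicle-only cultures of the same strain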; details: S. cerevisiae rad50 strain growth inhibition, stronger effect = higher value
Outline: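 Yeast carrying a defined DNA repair defect were exposed to test compounds, and growth was compared with vehicle-treated controls to give percent inhibition.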

[2] = NCI Yeast Anticancer Drug Screen. Data for the mec2-1 strain (AID 157); details: S. cerevisiae mec2-1 strain, stronger effect = higher value
Outline: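 Test agents were screened against the mec2-1 yeast strain, with defined DNA repair or cell cycle alteration. Growth was scored as inhibition against vehicle-only controls.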

[3] = NCI Yeast Anticancer Drug Screen. Data for the sgs1 mgt1 strain (AID 161);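 further: 0% = growth of cultures given vehicle only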; details: S. cerevisiae sgs1 mgt1 strain, stronger effect = higher value
Outline: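 Test agents were incubated with a DNA-repair-mutant yeast strain. Growth was then read and compared against vehicle-treated controls.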

[4] = NCI Yeast Anticancer Drug Screen. Data for the cln2 rad14 strain (AID 165);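 further: 0% = growth equal to vehicle treated cultures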; details: S. cerevisiae cln2 rad14 strain, stronger effect = higher value
Outline: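 Growth of compound-exposed yeast (cln2 rad14 genotype) measured and expressed as inhibition relative to vehicle.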

[5] = NCI Yeast Anticancer Drug Screen. Data for the bub3 strain (AID 167); details: S. cerevisiae bub3 mutant strain, stronger effect = higher value
Outline: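 Compounds were applied to a genetically altered yeast strain carrying a cell-cycle control defect. Growth inhibition was scored against vehicle-treated controls.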

[6] = NCI Yeast Anticancer Drug Screen. Data for the mlh1 rad18 strain (AID 175); details: S. cerevisiae mlh1 rad18 strain growth inhibition, stronger effect = higher value
Outline: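 In this whole-cell yeast screen, a strain with altered DNA damage repair is challenged with compound, and its growth is measured against matched vehicle-treated controls.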

[7] = at 5.0 µM (retest, dose inferred, filed as 0.5)
[8] = at 50.0 µM (retest, dose inferred, filed as 5.0)

Structure (SMILES)	growth inhibition [1, 7]	growth inhibition [1, 8]	growth inhibition ([1]; at 50.0 µM)	growth inhibition [2, 7]	growth inhibition [2, 8]	growth inhibition ([2]; at 50.0 µM)	growth inhibition [3, 7]	growth inhibition [3, 8]	growth inhibition ([3]; at 50.0 µM)	growth inhibition [4, 7]	growth inhibition [4, 8]	growth inhibition ([4]; at 50.0 µM)	growth inhibition [5, 7]	growth inhibition [5, 8]	growth inhibition ([5]; at 50.0 µM)	growth inhibition [6, 7]	growth inhibition [6, 8]	growth inhibition ([6]; at 50.0 µM)
CN(C)Cc1cc(C(C)(C)C)cc(C2CCCCC2)c1O	2%	58%	66.4%	-9%	66%	38.5%	-1%	95% (active)	74.3% (active)	-4%	8%	61.7%	-6%	40%	71.8% (active)	1%	94% (active)	92.4% (active)
O=c1c2c3ccccc3[nH]c2c2cccc3c2n1CCC3	4%	92% (active)	88.7% (active)	5%	88% (active)	90% (active)	13%	89% (active)	88.2% (active)	-1%	69%	83.5% (active)	11%	96% (active)	89.3% (active)	13%	94% (active)	88.8% (active)
c1ccc(CCNCc2ccco2)nc1	-2%	-5%	42.5%	-7%	-20%	0.6%	-7%	-26%	-21.2%	-18%	-91%	23.6%	3%	-2%	-24.3%	-7%	-3%	7.7%
CCC[CH2][Sn]([CH2]CCC)([O]C(=O)c1cc(F)ccc1F)[O]C(=O)c1cc(F)ccc1F	42%	42%	84.1% (active)	25%	25%	83.6% (active)	33%	33%	73.1% (active)	13%	13%	70.4% (active)	22%	22%	79.2% (active)	20%	20%	78.2% (active)
N#CC1C2CCC3(CC2CCN1C(=O)c1ccccc1)OCCO3 (configuration not stated)	-1%	59%	32.5%	-1%	76% (active)	72.2% (active)	-6%	60%	43%	-7%	78% (active)	71.8% (active)	12%	82% (active)	82.8% (active)	-7%	77% (active)	60.9%
C=CCc1cccc(/C=N\N=C(/N)NO)c1O	-1%	26%	43.5%	2%	35%	84.5% (active)	3%	59%	41.1%	-6%	26%	48.6%	-4%	8%	70% (active)	-2%	42%	83.2% (active)
Oc1ccc(CC2CCC(O)CC2)cc1 (configuration not stated)	-169%	-33%	50.5%	-61%	-33%	28.6%	-66%	-54%	22.6%	-59%	-43%	45%	-76%	-24%	46.6%	-121%	-78%	24.2%
O=C(Cc1ccccc1)OC(C(=O)c1ccccc1)c1ccccc1 (configuration not stated)	4%	94% (active)	-15.7%	7%	95% (active)	10.3%	3%	93% (active)	-0.1%	2%	90% (active)	-12.3%	20%	92% (active)	72.2% (active)	4%	92% (active)	-3.1%
CC(C)NC(=O)O/N=C1\CCC2[C@@H]3CC=C4C[C@@H](OC(=O)NC(C)C)CC[C@]4(C)C3CC[C@]12C (some centres not stated)	88% (active)	77% (active)	83% (active)	91% (active)	67%	83% (active)	90% (active)	73% (active)	92.3% (active)	95% (active)	75% (active)	81.2% (active)	83% (active)	72% (active)	91.2% (active)	91% (active)	71% (active)	92% (active)
Nc1ccccc1Sc1ccccc1	36%	58%	83.2% (active)	26%	61%	77.3% (active)	46%	66%	62.5%	29%	47%	83.2% (active)	37%	73% (active)	64.5%	35%	78% (active)	71% (active)
C[n+]1c2ccc(Cl)cc2nc2cc(-c3ccccc3)ccc21	15%	98% (active)	98.6% (active)	23%	99% (active)	99% (active)	32%	99% (active)	98.9% (active)	7%	98% (active)	98.2% (active)	54%	98% (active)	98.9% (active)	39%	98% (active)	98.6% (active)
CC(C)NCC=C=Nc1ccccc1	-11%	-32%	45.8%	-30%	-25%	9.45%	-8%	-21%	43.4%	-2%	-28%	40.5%	-26%	-82%	-5.5%	-9%	-29%	24.2%
O=C1CSC(=S)N1c1cccc(Cl)c1	20%	28%	40.5%	15%	23%	86% (active)	13%	94% (active)	79.6% (active)	9%	73% (active)	19.4%	8%	92% (active)	70.2% (active)	24%	48%	91.7% (active)
CC(C)c1cc(O)c(C(C)(C)C)cc1Cl	-1%	15%	74.5% (active)	2%	38%	77.2% (active)	-1%	24%	77.3% (active)	4%	45%	72.5% (active)	-11%	30%	76.6% (active)	3%	47%	86.8% (active)
O=C(/C=C/c1cccc([N+](=O)[O-])c1)CCl	1%	98% (active)	99.3% (active)	-20%	99% (active)	99.6% (active)	13%	99% (active)	99.2% (active)	-22%	98% (active)	98.9% (active)	14%	98% (active)	99.5% (active)	-32%	98% (active)	99.3% (active)
CCCCC(CC)CNc1ncnc2c1cnn2C (configuration not stated)	1%	92% (active)	36.7%	-3%	91% (active)	-1.45%	1%	94% (active)	91.7% (active)	-10%	89% (active)	20.9%	0%	96% (active)	48.4%	14%	96% (active)	32.8%
Nc1ccccc1-c1nc2c(ccc3ccccc32)[nH]1	-1%	10%	79.7% (active)	-17%	-10%	4.6%	-16%	-5%	88.8% (active)	8%	-10%	24.6%	-3%	2%	62.3%	0%	-18%	80.5% (active)
CC(=O)Nc1cccc2c1ccc1ccc3ccccc3c12	13%	21%	77.3% (active)	-1%	9%	61.2%	4%	20%	71.2% (active)	-12%	-11%	-3.25%	3%	-1%	5.75%	32%	52%	71% (active)
CCN(CC)CCNc1ccc2nnn3c4ccccc4c(=O)c1c23	-2%	63%	30.8%	-31%	21%	17.7%	0%	-4%	9.3%	-1%	39%	21.1%	-10%	19%	10.2%	-1%	-3%	81.2% (active)
